SKKanGAS inh: SKKanGAS growth inhibition; inhibition, % at 7.5 µM; S. pyogenes SKKanGAS, kanamycin growth, BacTiter-Glo, 6 h; AID 1662; hit rate 1.3% among 300,000;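 active means mean replicate score, as percent of positive control median, at least 50; inconclusive means mean below 50 but one replicate at or above 50; inactive means mean and every replicate below 50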;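 further: strain carries kanamycin resistance gene driven by streptokinase promoter and grows in 40 µg/ml kanamycin; loss of luminescence reflects streptokinase promoter inhibition or plain growth inhibition; 0% = median of DMSO wells and 100% = positive control at its reference dose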
TIM10 inh: TIM10 yeast growth inhibition. S. cerevisiae TIM10 strain growth, BacTiter-Glo luminescence, 24 h. inhibition, % at 10 µM. hit rate 1.4% among 330,000;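 active means inhibition of 40% or more at the single tested concentration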;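 further: wild-type TIM10 isogenic control strain grown at permissive 25 °C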
tim10-1 inh: tim10-1 yeast growth inhibition; S. cerevisiae tim10-1 ts strain growth, BacTiter-Glo, 24 h; inhibition, % at 20 µM; hit rate 2.2% among 330,000; AID 463190;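 active means inhibition of at least 40%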;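 further: mutant grown at 25 °C; 0% = DMSO wells with yeast and 100% = wells holding no yeast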
tim23-1 inh: growth inhibitors of tim23-1 mutant yeast | AID 463212 | hit rate 1.3% among 330,000 | S. cerevisiae tim23-1 growth, BacTiter-Glo luminescence, 24 h | inhibition, % at 20 µM;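 active means growth inhibition of the mutant yeast at or above 50%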;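 further: temperature-sensitive mutant grown at 25 °C; plate controls were DMSO-treated mutant yeast for no effect and medium wells lacking yeast for full effect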
Calb FLC: C. albicans growth modulation with fluconazole; C. albicans CaCi-2 (fluconazole-resistant clinical isolate) + fluconazole, Alamar Blue growth, 48 h; growth inhibition, % (test concentration not listed); hit rate 0.57% among 300,000; AID 1979;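 active means growth inhibition above about 58% in most replicates, limit read from the data, passing the limit was not always enough; inconclusive means exactly half the replicates above a set limit; inactive means most replicates below a set limit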;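 further: all wells also contain fluconazole at 8 µg/ml as a sub-toxic cotreatment; 0% = median of DMSO wells and 100% = median of geldanamycin control wells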
PfHsp90 set2: growth inhibition of yeast expressing Plasmodium Hsp90; S. cerevisiae expressing PfHsp90, BacTiter-Glo ATP, 48 h; yeast lacking PDR1 and PDR3 efflux regulators; inhibition, % at 9.4 µM; hit rate 0.32% among 310,000; AID 504621;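 active means every replicate shows inhibition above about 80%, whatever the replicate mean, limit read from the data; inconclusive means mean inhibition reaches the set limit but some replicate falls short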;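 further: 0% = DMSO neutral controls and 100% = 20 µM radicicol positive controls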
tim10-1 conf: confirmation of tim10-1 mutant yeast growth inhibitors. shares compounds with tim10-1 inh. S. cerevisiae tim10-1 ts strain growth, BacTiter-Glo, 24 h. inhibition, % at 20 µM. hit rate 56% among 7,400. AID 463213;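 active means inhibition of yeast growth at or above a set limit in either of two repeat tests at 20 µM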;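 further: tim10-1 mutant grown at permissive 25 °C to find synthetic lethal compounds; 0% = DMSO yeast wells and 100% = medium wells without yeast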
* hit, by the source's call; ? = inconclusive; · = no result shown. Sampled rows, rich in hits. Any-hit rate of the full collection: about 4.7%.

SMILES	SKKanGAS inh	TIM10 inh	tim10-1 inh	tim23-1 inh	Calb FLC	PfHsp90 set2	tim10-1 conf
CC(=O)Nc1ccc(NC(=O)C(C)OC(=O)c2ccc(S(=O)(=O)N3CCCCCC3)cc2)cc1 (stereo not given)	·	-2	14	8	·	-7	·
COC(=O)c1ccc(NS(=O)(=O)c2ccc(SC)cc2)cc1	-3	13	40*	31	-4	29	21
COc1ccccc1CN(Cc1nc2ccccc2c(=O)[nH]1)C(=O)Nc1ccccc1C	-4	13	25	27	2	-3	·
COc1cccc(N=Nc2ccc3ccccc3c2O)c1	19	13	46*	32	2	0	31*
O=S(=O)(Nc1ccc(-n2cccc2)cc1)c1ccc(Cl)cc1Cl	9	33	48*	13	4	62	26
CCOc1ccc2nc(SC3CC(=O)N(c4ccccc4)C3=O)sc2c1 (stereo not given)	6	12	11	10	1	-2	·
Oc1ccc2cc(Br)ccc2c1CN1CCCC1	-2	22	35	23	3	7	·
Cc1ccc(NC(=O)c2cc(-c3ccccc3)nn2-c2ccccc2)cc1	22	33	45*	21	24	11	32*
Cc1ccccc1-n1nnnc1SCC(=O)NNC(=O)c1ccc(NC(=O)CC#N)cc1	·	7	7	9	·	-6	·
CC[C@H](C)[C@H](NC(=O)c1ccc(Cl)cc1)C(=O)OCC(=O)c1c(N)n(C)c(=O)n(C)c1=O	·	2	9	19	·	·	·
CCn1nccc1C(=O)Nc1cc(Cl)cc(Cl)c1	-2	35	41*	41	6	14	24
O=C(NNC1=C(C(=O)C(F)(F)F)CCC1)c1cccc(O)c1	22	-14	-11	-4	-24	-19	·
Cc1ccc(C(=O)COC(=O)C2CC(=O)N(c3nc(-c4ccccc4)cs3)C2)cc1 (stereo not given)	11	31	40*	11	-10	-14	29
CC(OC(=O)C1=Cc2ccccc2OC1)C(=O)NCC1CCCO1 (stereo not given)	·	·	·	·	·	4	·
O=C(C/C=N/OCc1ccc(Cl)cc1Cl)c1ccccc1	1	15	20	7	-1	-1	·
COc1ccc(C)cc1NC(=O)c1cc(S(=O)(=O)N2CCC3(CC2)OCCO3)ccc1F	-2	20	46*	45	-5	-15	19
O=C(NC(=S)Nc1ccc(N2CCOCC2)c(Cl)c1)C(c1ccccc1)c1ccccc1	44	21	24	9	35	-17	·
Cc1n[nH]c(C)c1CCc1nc2c3ccccc3nc(SCC(=O)Nc3ccccc3F)n2n1	5	10	18	9	-19	-26	·
Cn1cccc1C(=O)NC(=O)COC(=O)c1ccc(S(C)(=O)=O)c([N+](=O)[O-])c1	·	35	41*	40	·	-5	33*
Cc1[nH]nc(C(=O)NN=Cc2ccccc2Cl)c1N=NN(C)C	·	·	·	·	·	70	·
O=C(NC(C(=O)N/N=C/c1cccc2ccccc12)c1n[nH]c(=O)c2ccccc12)c1ccccc1 (stereo not given)	5	5	5	16	3	-21	·
CCC(NS(=O)(=O)c1ccc2c(c1)NC(=O)C(C)C(=O)N2)c1cccs1 (stereo not given)	0	2	0	3	-6	2	·
CCOc1ccccc1-c1nnc(CS(=O)(=O)c2ccccc2)o1	-14	-3	27	23	5	-3	·
COc1ccc(OCC(=O)N2N=C(C(F)F)CC2(O)C(F)F)cc1 (stereo not given)	12	2	53*	21	-6	16	43*
COc1cccc(NC(=S)NC(=O)c2cncc(Br)c2)c1	2	37	47*	45	-25	-12	7
SMILES	SKKanGAS inh	TIM10 inh	tim10-1 inh	tim23-1 inh	Calb FLC	PfHsp90 set2	tim10-1 conf
O=C(Nc1nnc(C2=COCCO2)o1)c1ccc([N+](=O)[O-])cc1	-3	10	46*	22	·	-24	35*
C=C(C)c1cccc(C(C)(C)NC(=O)Nc2ccc(C(C)=O)cc2)c1	8	14	43*	34	-6	9	22
COc1ccc(C2NC(=S)NC3=C2CCc2cc(OC)ccc23)cc1 (stereo not given)	-5	34	54*	48	23	-3	40*
COc1ccc(NC(=O)c2cccc(S(=O)(=O)NCc3ccccc3)c2)cc1S(N)(=O)=O	·	11	-5	5	·	34	·
Cc1nc(N2CCc3ccccc3C2)[nH]c(=O)c1Cc1ccccc1	22	-5	1	6	-5	-28	·
COc1ccccc1CNC(=O)[C@@H](NC(=O)C1CCN(C(=O)[C@@H]2CCCN2)CC1)C(C)C	2	6	-4	-6	-6	-6	·
O=C(Cc1ccc(Cl)cc1)NNC(=S)NC(=O)c1cccnc1	14	20	30	-4	22	5	·
CN(c1ccccc1)C(c1ccc(F)cc1)c1nnnn1CC1CCCO1 (stereo not given)	3	9	36	38	-14	14	·
Cn1ncc(Cl)c1C(=O)N1CCN(c2ccccc2)CC1	24	-2	4	5	9	15	·
Cc1ccc(-c2cc(C(=O)Nc3ccccc3C)c3ccccc3n2)o1	5	9	49*	14	-16	·	26
CC(C(=O)O)n1c2ccccc2c2cnn(C)c(=O)c21 (stereo not given)	2	-7	11	3	-2	-12	·
CN(C)CCCN(C(=O)c1ccc(S(=O)(=O)N2CCc3ccccc32)cc1)c1nc2ccc(Cl)cc2s1	9	19	43*	22	2	-27	34*
Nc1nc(-c2cccnc2)nc2sc3c(c12)CCCC3	6	31	52*	39	50	16	33*
S=c1[nH]nc(Nc2ccc(Cl)cc2)s1	7	29	40*	22	-11	-13	34*
Nc1nc(-c2ccc(Cl)cc2)nn1C(=O)c1cccs1	-2	10	31	-14	-3	2	·
CC1=CC(C)(C)NC(=S)N1c1ccc(N(C)C)cc1	·	·	·	·	·	11	·
O=S(=O)(Nc1cccc2cccnc12)c1ccc(S(=O)(=O)N2CCCC2)cc1	-20	39	50*	43	96*	-59	39*
Cc1ccc2sc(N(CCN(C)C)C(=O)c3ccc(S(=O)(=O)N4CC(C)OC(C)C4)cc3)nc2c1C (stereo not given)	1	29	40*	26	-6	-30	24
COc1ccc(/C=N/OCC(=O)N=Nc2c(O)[nH]c3ccc(Br)cc23)cc1OC	15	27	15	16	?	20	·
CN1C(=O)/C(=C\c2ccccc2F)Sc2ccc(C(=O)NC3CCN(Cc4ccccc4)CC3)cc21	83*	-14	43*	12	2	-5	-50
O=C1C=C(c2ccc(F)nc2)C[C@@H](c2ccc3c(c2)OCO3)C1	·	-2	-11	-23	·	9	·
CCOc1ccc(NC(=O)COC(=O)CC2CCCCC2)cc1	·	15	-21	31	·	-14	·

From PubChem BioAssay
